RGS7-Gao: human RGS7-Galphao interaction regulation; P09471; Multiplexed bead flow cytometry, RGS7-Galphao binding; actives lie on both sides; binding response (% of control), % at 10 µM; hit rate 0.35% among 220,000; AID 1439; in the data active means binding response below about 49% or above about 150%; inconclusive means no clear call, values can overlap the other calls; inactive means in between;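 further: fluorescent Galphao held in activated GDP-AlF4 state binding bead-coupled RGS7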
Target sequence (P09471 whole entry, looked up): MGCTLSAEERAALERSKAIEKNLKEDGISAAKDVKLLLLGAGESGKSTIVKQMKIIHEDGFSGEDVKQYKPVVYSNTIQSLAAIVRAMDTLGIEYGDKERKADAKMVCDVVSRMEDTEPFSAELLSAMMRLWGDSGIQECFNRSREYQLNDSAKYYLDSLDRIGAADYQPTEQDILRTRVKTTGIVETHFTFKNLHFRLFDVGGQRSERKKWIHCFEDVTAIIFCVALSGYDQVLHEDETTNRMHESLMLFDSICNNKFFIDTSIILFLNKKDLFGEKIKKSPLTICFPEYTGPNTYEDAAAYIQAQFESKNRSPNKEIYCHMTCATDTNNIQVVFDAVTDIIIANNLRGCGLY
GSH fluor: GSH bead compound fluorescence profile. GSH beads flow cytometry, compound fluorescence 488/530 nm; stronger effect = higher value. fluorescence (KMESF) at 10 µM. hit rate 0.25% among 190,000; in the data active means fluorescence above about 89;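 further: glutathione beads carrying GST-tagged Bcl family fusion proteins plus one bare bead set; values are compound well signal with DMSO vehicle wells as background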
RGS16-Gao HTS: regulators of human RGS16-Galphao interaction; O15492+P09471; bead-based flow cytometry RGS16-Galphao binding, fluorescence; actives lie on both sides; binding response (% of control), % at 10 µM; hit rate 0.38% among 220,000;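 further: Galphao activated by GDP with aluminum fluoride before binding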
Target sequence (O15492 whole entry, looked up): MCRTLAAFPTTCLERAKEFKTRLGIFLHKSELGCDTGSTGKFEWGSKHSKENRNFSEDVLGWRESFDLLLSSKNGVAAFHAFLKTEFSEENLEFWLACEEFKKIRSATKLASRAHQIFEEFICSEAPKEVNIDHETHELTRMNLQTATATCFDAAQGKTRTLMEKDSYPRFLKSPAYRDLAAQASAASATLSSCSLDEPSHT
Target sequence (P09471 whole entry, looked up): as the sequence (P09471 whole entry, looked up) above
Avidin bead fluor: compound fluoresces at 488/530 nm on avidin beads; fluorescence (KMESF) at 10 µM; compound fluorescence 488/530 nm, flow cytometry; stronger effect = higher value; AID 1775; hit rate 0.38% among 220,000; in the data active means fluorescence above about 47
RGS8-Gao: human RGS8-Galphao interaction regulation | response (percent of control binding), % at 10 µM | multiplexed bead flow cytometry, RGS8-Galphao binding; actives lie on both sides | P09471 | hit rate 0.34% among 220,000; in the data active means response below about 60% or above about 140%; inactive means in between;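 further: Galphao activated as the GDP aluminium fluoride complex binding bead-coupled RGS8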
RGS4-Gao reg: human RGS4-Galphao interaction regulation; hit rate 0.33% among 220,000; Multiplexed bead flow cytometry, RGS4-Galphao binding; actives lie on both sides; binding response (% of control), % at 10 µM; P09471; in the data active means binding response below about 49% or above about 150%; inactive means in between;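 further: fluorescent Galphao activated with aluminum fluoride binding bead-coupled RGS4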
RGS-Gao: RGS4-Galphao interaction regulator (human); shares compounds with RGS16-Gao HTS; multiplexed bead flow cytometry, RGS–Galpha-o binding; RGS4–Galpha-o binding response, % at 10 µM; hit rate 99% among 1,600; AID 1504;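 further: fluorescently labeled Galpha-o bound to GDP with aluminium fluoride binding biotinylated RGS beads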
Biotin-avidin: counter-screen: compounds disrupting biotin binding to avidin beads; streptavidin beads, fluorescein-biotin binding, flow cytometry; 1,700 tested, under 10 active; inhibition, % at 10 µM; shares compounds with RGS16-Gao HTS;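 active means inhibition above 50%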;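 further: median green fluorescence of gated singlet beads compared with DMSO control wells; 0% = DMSO wells and 100% = complete loss of bead fluorescence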
RGS8-Gao single: confirmation of regulators of human RGS8-Galphao interaction; bead-based flow cytometry RGS8-Galphao binding, fluorescence; actives lie on both sides; hit rate 3% among 1,700; AID 1836; binding response (% of control), % at 10 µM; shares compounds with RGS16-Gao HTS; in the data active means binding response below about 72% or above about 130%; inactive means in between;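 further: Galphao activated as GDP AlF4 complex before binding bead RGS8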
RGS7-Gao confirm: RGS7-Galphao interaction regulation, single point confirmation; shares compounds with RGS16-Gao HTS; bead-based flow cytometry RGS7-Galphao binding; actives lie on both sides; response (percent of control binding), % at 10 µM; hit rate 7.8% among 1,700; in the data active means response below about 75% or above about 130%; inactive means in between;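 further: fluorescent Galphao activated with GDP and aluminum fluoride binding bead-coupled RGS7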
RGS16-Gao single: RGS16-Galphao interaction regulation, single point confirmation; shares compounds with RGS16-Gao HTS; bead-based flow cytometry, RGS16-Galphao binding; actives lie on both sides; response (% of control binding), % at 10 µM; hit rate 4% among 1,700; in the data active means response below about 74% or above about 130%; inactive means in between;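 further: Galphao activated as the GDP aluminium fluoride complex binding bead-coupled RGS16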
RGS4-Gao single: confirmation of regulators of human RGS4-Galphao interaction; hit rate 4% among 1,700; shares compounds with RGS16-Gao HTS; RGS4-Galphao binding, multiplexed bead flow cytometry; actives lie on both sides; binding response (% of control), % at 10 µM; in the data active means binding response below about 74% or above about 130%; inactive means in between
RGS19-Gao conf: RGS19-Galphao interaction regulation, single point confirmation; bead-based flow cytometry RGS19-Galphao binding; actives lie on both sides; hit rate 5% among 1,700; response (percent of control binding), % at 10 µM; shares compounds with RGS16-Gao HTS; AID 1841; in the data active means response below about 50% or above about 160%; inactive means in between;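 further: 100% = no compound control and 0% = blank background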
An asterisk follows results filed as active; ! = not active in a repeat; [ ] = another dose, or the depositor's remark. Shown are actives, neighbours in structure and some others; about 1.2% of the full set was active somewhere. Unless noted, how the calls were made is not given here.

`Cc1ccc(S(=O)(=O)Nc2nc(C)cc(NN)n2)cc1` gave RGS7-Gao inconclusive, RGS16-Gao HTS 99.5, Avidin bead fluor 6, RGS8-Gao 100.1 and RGS4-Gao reg 97.0.
For Cn1c(N2CCCC2)nc2c1c(=O)n(Cc1ccc(Cl)cc1)c(=O)n2C the results were GSH fluor 44, Biotin-avidin 1.6, RGS8-Gao single 99.8, RGS7-Gao confirm 98.3, RGS16-Gao single 101.3, RGS4-Gao single 102.6 and RGS19-Gao conf 99.0.
`C=CCn1c(CCNC(=O)c2ccccc2F)nnc1SCc1nc2ccccc2c(=O)[nH]1` gave RGS7-Gao 99.7, GSH fluor 35, RGS16-Gao HTS 99.2, Avidin bead fluor 13, RGS8-Gao 98.1 and RGS4-Gao reg 100.1.
Cc1cc(C(=O)CSc2nnc(-c3cccnc3)n2-c2ccccc2F)c(C)n1C was read as RGS7-Gao 5.0*!, GSH fluor 10, RGS16-Gao HTS -0.8*!, Avidin bead fluor 24, RGS8-Gao 10.7*!, RGS4-Gao reg 6.8*!, Biotin-avidin -0.4, RGS8-Gao single 96.7, RGS7-Gao confirm 113.0, RGS16-Gao single 101.5, RGS4-Gao single 107.7 and RGS19-Gao conf 101.0.
`COc1ccccc1N1CCN(S(=O)(=O)c2ccc3c4c(cccc24)C(=O)N3C)CC1` gave RGS7-Gao -3.9*, GSH fluor 31, RGS16-Gao HTS -18.9*, Avidin bead fluor -3, RGS8-Gao 15.6*, RGS4-Gao reg -21.1*, Biotin-avidin 1.3, RGS8-Gao single 101.0, RGS7-Gao confirm 104.5, RGS16-Gao single 102.5, RGS4-Gao single 104.4 and RGS19-Gao conf 103.8.
`Cc1cc(C)n2nc(SCC(=O)c3c(N)n(CC(C)C)c(=O)n(C)c3=O)nc2n1` gave RGS7-Gao 96.5, GSH fluor 16, RGS16-Gao HTS 98.6, Avidin bead fluor 9, RGS8-Gao 98.5 and RGS4-Gao reg 96.4.
Screening O=C(NC1CCCCC1)c1ccc(N2CCCC2=O)cc1 returned RGS7-Gao 119.6, GSH fluor 15, RGS16-Gao HTS 211.1*[activator], Avidin bead fluor 19, RGS8-Gao 131.3, RGS4-Gao reg 108.2 and RGS-Gao 108.2*.
Screening CCOC(=O)C1=C(N)OC2=C(C(=O)CCC2)C1c1ccccc1OC (stereo not drawn) returned RGS7-Gao 99.0, GSH fluor 16, RGS16-Gao HTS 105.4, Avidin bead fluor 11, RGS8-Gao 100.5 and RGS4-Gao reg 99.2.
Screening COC(=O)c1nc2n(n1)C(c1ccc(OC)c(OC)c1)C(C(=O)OC1CCCCC1)=C(C)N2 (stereo not drawn) returned RGS7-Gao 88.3, GSH fluor 54, RGS16-Gao HTS -38.1*, Avidin bead fluor 2, RGS8-Gao 87.9, RGS4-Gao reg 81.9, RGS-Gao 81.9*, Biotin-avidin 1.3, RGS8-Gao single 102.9, RGS7-Gao confirm 100.2, RGS16-Gao single 97.4, RGS4-Gao single 101.6 and RGS19-Gao conf 92.8.
COc1ccc(OCC(=O)Nc2ccccc2OC)cc1 was read as RGS7-Gao 110.6, GSH fluor 5, RGS16-Gao HTS 422.1, Avidin bead fluor 5, RGS8-Gao 153.1*[activator], RGS4-Gao reg 116.3, RGS-Gao 116.3*, Biotin-avidin -1.2, RGS8-Gao single 110.2, RGS7-Gao confirm 117.4, RGS16-Gao single 110.4, RGS4-Gao single 111.0 and RGS19-Gao conf 104.6.
COc1ccc(Cl)cc1S(=O)(=O)N1CCN(C)CC1 was read as RGS7-Gao 103.3, GSH fluor 22, RGS16-Gao HTS 106.9, Avidin bead fluor 8, RGS8-Gao 100.4 and RGS4-Gao reg 101.4.
Cc1cccc(OCC(=O)N2CCOCC2)c1 was read as RGS7-Gao 270.8*[activator], GSH fluor 11, RGS16-Gao HTS 123.4, Avidin bead fluor 277*, RGS8-Gao 96.6, RGS4-Gao reg 159.6*[activator], Biotin-avidin -0.4, RGS8-Gao single 100.7, RGS7-Gao confirm 95.3, RGS16-Gao single 102.6, RGS4-Gao single 101.2 and RGS19-Gao conf 101.3.
Screening O=C(Cc1c[nH]c2ccccc12)N/N=C/c1ccc(F)cc1 returned RGS7-Gao 87.5, GSH fluor 14, RGS16-Gao HTS 21.1*, Avidin bead fluor 7, RGS8-Gao 77.9, RGS4-Gao reg 92.1, RGS-Gao 92.1*, Biotin-avidin 0.6, RGS8-Gao single 104.0, RGS7-Gao confirm 99.4, RGS16-Gao single 103.0, RGS4-Gao single 104.8 and RGS19-Gao conf 101.8.
Screening O=C(Nc1ccc(-c2nc3ccccc3[nH]2)cc1)c1ccc2c(c1)OCO2 returned RGS7-Gao 99.5, GSH fluor 15, RGS16-Gao HTS 98.2, Avidin bead fluor 10, RGS8-Gao 100.8 and RGS4-Gao reg 98.7.
COc1ccc2c(Cl)c(C(=O)N/N=C/c3c(C)[nH]c4ccccc34)sc2c1 was read as RGS7-Gao 156.1*[activator], GSH fluor 14, RGS16-Gao HTS 127.8, Avidin bead fluor 32, RGS8-Gao 105.3, RGS4-Gao reg 139.4, RGS-Gao 139.4*, Biotin-avidin 1.0, RGS8-Gao single 121.1, RGS7-Gao confirm 267.4*[activator], RGS16-Gao single 175.1*[activator], RGS4-Gao single 186.8*[activator] and RGS19-Gao conf 368.2*[activator].
Screening O=C(Cc1ccccc1)Nc1cccc(C(=O)O)c1O returned RGS7-Gao 105.0, GSH fluor 15, RGS16-Gao HTS 98.9, Avidin bead fluor 6, RGS8-Gao 100.9 and RGS4-Gao reg 103.8.
For CN(C)S(=O)(=O)c1ccc2[nH]cc(/C=C/c3nc4ccccc4c(=O)n3-c3ccccc3)c2c1 the results were RGS7-Gao 100.7, GSH fluor 16, RGS16-Gao HTS 98.9, Avidin bead fluor 34, RGS8-Gao 102.3 and RGS4-Gao reg 101.3.

High-throughput results from PubChem.
